About 5,800 (36%) of roughly 16,000 compounds were called active. Another 23% or so got no clear call; they are omitted. Some of the results follow. A number with no mark means an inactive call. The call rests on the fitted dose curve; in most records, active means well fitted curve in the direction sought with a large enough effect; inconclusive means small, poorly fitted or top-dose-only effect, or effect the other way; inactive means no such curve, though single readings can be large or run the other way.
Biological target: Cytochrome P450 2C19 (Homo sapiens) (UniProt P33261)
Experiment: Cytochrome panel assay with activity outcomes
Conditions: recombinant CYP, pro-luciferin dealkylation, luminescence, p450-cyp2c19; series mostly up to 57.1 µM; activity, negative = inhibition: at the top concentration
On the % scale 0 is the no-effect control and ±100 the full control effect.

Cytochrome P450 2C19 (Homo sapiens), sequence (P33261 whole entry, looked up): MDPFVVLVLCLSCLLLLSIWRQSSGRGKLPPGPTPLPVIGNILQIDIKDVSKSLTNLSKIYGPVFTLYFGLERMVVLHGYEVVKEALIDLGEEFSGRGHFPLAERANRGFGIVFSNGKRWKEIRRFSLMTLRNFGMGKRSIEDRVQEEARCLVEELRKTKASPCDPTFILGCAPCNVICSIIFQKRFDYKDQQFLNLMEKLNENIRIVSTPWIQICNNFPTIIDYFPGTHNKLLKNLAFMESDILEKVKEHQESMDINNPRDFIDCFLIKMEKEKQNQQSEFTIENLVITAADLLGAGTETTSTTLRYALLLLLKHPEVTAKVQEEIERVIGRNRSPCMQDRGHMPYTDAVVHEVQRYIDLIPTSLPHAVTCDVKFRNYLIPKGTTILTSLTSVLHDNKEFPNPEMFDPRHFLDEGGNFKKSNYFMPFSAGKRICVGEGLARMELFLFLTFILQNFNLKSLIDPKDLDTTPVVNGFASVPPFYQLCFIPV

Question: With CS(=O)(=O)N1CCC[C@@]2(CCN(c3ccccc3)C2)C1 as the compound, how does the AC50 read?
Answer: 3.16 µM (active)

Question: With CC(C)CCn1c(Oc2ccccc2Cl)nc2c1c(=O)n(C)c(=O)n2C as the compound, how does the AC50 read?
Answer: 15.8 µM (active)

Question: With Cc1ccc(S(=O)(=O)NC(=O)Nc2ncn[nH]2)cc1 as the compound, how does the activity, negative = inhibition read?
Answer: 37.1% [at 11.4 µM]

Question: Which AC50 does the source give for COc1ccc2[nH]cc(CCNc3ncnc4ccc(-c5ccccc5OC)cc34)c2c1 here?
Answer: 2 µM (active)

Question: Which “activity, negative = inhibition” value does the source give for c1ccn(-c2ccc(N3CCOCC3)cc2)c1 here?
Answer: -16.5%

Question: Which activity, negative = inhibition does the source give for CCN1CCC[C@H]1CNC(=O)c1c(OC)ccc(Br)c1OC here?
Answer: -5.06% [at 25.6 µM]

Question: Which AC50 does the source give for O=C(c1ccc2c(c1)OCCO2)C1CCN(S(=O)(=O)c2ccccc2F)CC1 here?
Answer: 3.16 µM (active)

Question: How did the activity, negative = inhibition turn out when O=c1[nH]cc(CS(=O)(=O)Cc2c[nH]c(=O)[nH]c2=O)c(=O)[nH]1 was run?
Answer: 41% [at 11.4 µM]

Question: With C#CCCCO/N=C1/[C@H]2O[C@@H]2[C@@H](O)[C@H]2[C@H]1CCn1c(=O)n([C@@H](CC)c3ccccc3)c(=O)n12 as the compound, how does the activity, negative = inhibition read?
Answer: -6.75% [at 11.4 µM]

Question: COc1cccc(Nc2ncc3nc(-c4ccc(F)cc4)c(=O)n(CCC#N)c3n2)c1 was tested. Which “activity, negative = inhibition” value did it give?
Answer: -41.5%

Question: For CCC1C(=O)N=C(SCC(=O)Nc2ccc(C(=O)OC)cc2)NC1=O (centres undefined), which AC50 is on record?
Answer: 22.4 µM (active)

Question: For Cc1cc(C)c2c(=O)[nH]c(SCC(=O)N(C)C)nc2n1, which “activity, negative = inhibition” value is on record?
Answer: -0.173%

Question: With CC1=CC2=NC(=O)CC(C)(C(=O)N(CC(=O)NC(C)(C)C)Cc3cccs3)N2C=C1 (centres undefined) as the compound, how does the “activity, negative = inhibition” value read?
Answer: -5.57%

Question: Cc1c(NC(=O)CSc2nnc3c4ccccc4n(CCc4ccccc4)c3n2)c(=O)n(-c2ccccc2)n1C was tested. Which AC50 did it give?
Answer: 25.1 µM (active)

Question: CCOc1cc(CNCCCN2CCOCC2)cc(Br)c1OCC(=O)Nc1cccc(C(F)(F)F)c1 was tested. Which “activity, negative = inhibition” value did it give?
Answer: -58.3%

Question: CN(CCc1ccccn1)Cc1ccc(Cl)cc1Cl was tested. Which AC50 did it give?
Answer: 0.447 µM (active)

Question: Which “activity, negative = inhibition” value does the source give for Cc1ccc(C(=O)COC(=O)CNC(=O)Cc2ccccc2)cc1[N+](=O)[O-] here?
Answer: -20.8%

Question: With CCCC(=O)Nc1ccc(C(=O)Nc2cc(C(F)(F)F)ccc2Cl)cc1 as the compound, how does the AC50 read?
Answer: 20 µM (active)

Question: How did the AC50 turn out when CC1CCN(c2ccccc2NC(=S)NC(=O)c2cccs2)CC1 was run?
Answer: 8.91 µM (active)

Question: Which AC50 does the source give for O=C(Cc1ccccc1)N/N=C\c1ccc(Br)o1 here?
Answer: 10 µM (active)

Question: O=C(CSc1ccccc1C(=O)O)NCc1ccco1 was tested. Which “activity, negative = inhibition” value did it give?
Answer: -3.72%

Question: With Cc1nc([N+](=O)[O-])c(N2CCN(C)CC2)n1Cc1ccccc1 as the compound, how does the “activity, negative = inhibition” value read?
Answer: -21%

Question: How did the AC50 turn out when COc1ccc(CNC(=O)Nc2cccs2)cc1OC was run?
Answer: 5.62 µM (active)

Question: How did the “activity, negative = inhibition” value turn out when COCCCN1C(=O)C(=O)/C(=C(/O)c2ccc(OC)cc2C)C1c1cccnc1 (centres undefined) was run?
Answer: -13.3%

From PubChem BioAssay AID1851 (National Center for Advancing Translational Sciences (NCATS), 2009)
